PubChem BioAssay (Tox21)
Inconclusive results are not listed. Unmarked numbers belong to inactive results. Activity calls are given as the source filed them. Unless noted, calls come from the whole dose curve; as a rule, active = well fitted curve in the direction sought with a large enough effect in the repeat runs; inconclusive = weak or mixed curves; inactive = no such curve, though single readings can be large; an effect the other way counts as inactive or inconclusive.

Target: Peroxisome proliferator-activated receptor delta (Homo sapiens) (UniProt Q03181)
Sequence (Q03181 whole entry, looked up): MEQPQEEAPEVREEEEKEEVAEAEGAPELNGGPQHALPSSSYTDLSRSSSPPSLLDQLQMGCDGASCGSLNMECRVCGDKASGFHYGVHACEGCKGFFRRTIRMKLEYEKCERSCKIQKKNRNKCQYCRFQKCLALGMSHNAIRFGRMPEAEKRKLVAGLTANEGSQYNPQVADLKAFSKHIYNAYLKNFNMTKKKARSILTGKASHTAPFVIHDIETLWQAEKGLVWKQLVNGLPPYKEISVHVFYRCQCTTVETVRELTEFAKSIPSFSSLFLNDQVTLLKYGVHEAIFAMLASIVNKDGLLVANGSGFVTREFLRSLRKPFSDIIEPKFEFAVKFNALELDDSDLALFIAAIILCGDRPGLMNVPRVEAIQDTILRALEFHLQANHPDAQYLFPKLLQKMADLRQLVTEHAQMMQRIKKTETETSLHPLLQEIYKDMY
Experiment: qHTS assay to identify small molecule agonists of the peroxisome proliferator-activated receptor delta (PPARd) signaling pathway (AID 743212; calls by dose curve;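 note: HEK293H cells with PPARd UAS beta-lactamase reporter GeneBLAzer system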)
Conditions: HEK293H PPARd-UAS-bla, beta-lactamase FRET ratio, 17 h; series mostly up to 62.6 µM; activation: at the top concentration
Procedure, shortened: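 GeneBLAzer UAS-bla HEK293H cells carrying a PPARδ construct were exposed to compounds at 37 °C. Beta-lactamase activity was read by FRET fluorescence after 2 h at room temperature with LiveBLAzer B/G substrate.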
% is set by controls: 0 for no effect and ±100 for the full control effect.

Structure (SMILES) | activation
O=C(OCCN1CCOCC1)c1cccnc1Nc1cccc(C(F)(F)F)c1 | -4.62%
COc1cccc([C@H](O)C2CCN(CCc3ccc(F)cc3)CC2)c1OC | 1.29%
Cc1ccc2c(Cl)cc(Cl)c(O)c2n1 | -4.39%
N#C[C@@H]1CC(F)(F)CN1C(=O)CNC1CC2CCC(C1)N2c1ncccn1 (stereo partly drawn) | 2.04%
Sc1nc(S)nc(S)n1 | 1.37%
Cc1c(Cl)cccc1[N+](=O)[O-] | 2.24%
O=C1c2ccccc2C(=O)c2c1ccc(O)c2O | -1.08%
CC(C)Oc1ccccc1O | -0.395%
C/C(=C(\CCO)SS/C(CCO)=C(\C)N(C=O)Cc1cnc(C)nc1N)N(C=O)Cc1cnc(C)nc1N | 7.25%
CCCc1ccc(OC)cc1 | -2.76% [at 81.1 µM]
O=[N+]([O-])c1ccc(Cl)cc1Cl | 2.72%
C[C@H](CN1CCCC1)C(=O)c1ccc(C(F)(F)F)cc1 | -2.44%

System: not listed separately
Experiment: qHTS assay to identify small molecule antagonists of the peroxisome proliferator-activated receptor delta (PPARd) signaling pathway - cell viability counter screen (AID 743213); note: nearly all actives have a fitted effect of over 50% in size; note: potency is the fitted concentration of half-maximal effect
Conditions: PPARd-bla HEK293H viability, CellTiter-Glo luminescence, 17 h; series mostly up to 62 µM; viability change, negative = cytotoxic: at the top concentration
Procedure, shortened: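 Luminescence from CellTiter-Glo, added after the bla read and incubated 30 min at room temperature, gives viability of HEK293H PPARd-bla cells exposed to compounds for 17 h at 37 C with 300 nM L165041.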

Structure (SMILES) | viability change, negative = cytotoxic | Potency
c1ccc(CN(Cc2ccccc2)Cc2ccccc2)cc1 | 14.8% | 
O=C(OCCN1CCOCC1)c1cccnc1Nc1cccc(C(F)(F)F)c1 | -6.2% | 
CC1=C(C)C(=O)C(CCCCC#CCCCC#CCO)=C(C)C1=O | 13.2% | 
NC(=O)c1ccccc1 | 4.83% [at 80.4 µM] | 
Cc1ccc2c(Cl)cc(Cl)c(O)c2n1 | 2.33% | 
N#C[C@@H]1CC(F)(F)CN1C(=O)CNC1CC2CCC(C1)N2c1ncccn1 (stereo partly drawn) | -27.5% | 
CC(=O)OCC(=O)[C@@]1(O)CC[C@H]2[C@@H]3CCC4=CC(=O)C=C[C@]4(C)[C@@]3(F)[C@@H](O)C[C@@]21C | -5.25% | 
C[C@]12CCC(=O)C=C1[C@@H]1C[C@@H]1[C@H]1[C@@H]3[C@@H]4C[C@@H]4[C@@]4(CCC(=O)O4)[C@@]3(C)CC[C@@H]12 | 19% | 
Sc1nc(S)nc(S)n1 | 1.62% | 
CC/C=C/CCO | 2.61% [at 80.4 µM] | 
C[C@H]1C[C@H]2[C@@H]3CCC4=CC(=O)C=C[C@]4(C)[C@@]3(F)[C@@H](O)C[C@]2(C)[C@@]1(O)C(=O)COP(=O)(O)O | 12.7% | 
O=C1c2ccccc2C(=O)c2c1ccc(O)c2O | 2.44% | 
O=Cc1ccc(Cl)c([N+](=O)[O-])c1 | -13.5% | 
O=C(O)c1ccc2cc(O)ccc2c1 | 14.1% | 
CCc1cnc(C(=O)O)c(C(=O)O)c1 | -2.04% [at 80.4 µM] | 
Cc1ccc(S(=O)(=O)NC(=O)NC2CCCC2)cc1 | 11.5% | 
CCCCCCCCNC | -8.95% | 
NCCOCCOCCN | -12.2% | 
CCCCOC(=O)CC#N |  | 57.6 µM (active)
CC(C)Oc1ccccc1O | 4.95% | 
C/C(=C(\CCO)SS/C(CCO)=C(\C)N(C=O)Cc1cnc(C)nc1N)N(C=O)Cc1cnc(C)nc1N | 4.65% | 
Cc1c(Cl)cccc1Nc1ccccc1C(=O)O | -3.36% | 
O=C(Nc1ccc2c(c1)Cc1ccccc1-2)C(F)(F)F | -12.4% | 
CC(CC(C#N)(c1ccccc1)C(C)C)N(C)C (stereo not drawn) | 0.532% | 
Cc1cc(SC2=C(O)C[C@@](CCc3ccc(N)cc3)(C(C)C)OC2=O)c(C(C)(C)C)cc1CO | 3.49% | 
CCCC1CCCC(=O)O1 (stereo not drawn) | -4.25% | 
O=[N+]([O-])c1ccc(Cl)cc1Cl | 1.28% | 
CCCCCCC/C=C/C=O | -2.43% | 
S=c1[nH][nH]c(=S)s1 | 7.38% | 

Target: Peroxisome proliferator-activated receptor delta (Homo sapiens) (UniProt Q03181)
Experiment: qHTS assay to identify small molecule antagonists of the peroxisome proliferator-activated receptor delta (PPARd) signaling pathway (AID 743215; active = well fitted inhibition curve with a large enough effect in the signal ratio in the repeat runs, not every such curve was filed as active; the % refers to the signal ratio;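 note: cells stimulated with agonist L165041 at 300 nM final during compound exposure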)
Conditions: HEK293H PPARd-UAS-bla, beta-lactamase FRET ratio, antagonist, 17 h; series mostly up to 62 µM; ratio activity, negative = inhibition: at the top concentration
Procedure, shortened: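 HEK293H UAS-bla, PPARd; agonist L165041 300 nM final with cpd in DMSO; 37 C 17 h; FRET substrate, RT 2 h; fluorescence intensity.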

Structure (SMILES) | ratio activity, negative = inhibition
COc1cccc([C@H](O)C2CCN(CCc3ccc(F)cc3)CC2)c1OC | -11.9%
Cc1c(Cl)cccc1[N+](=O)[O-] | 0.462%
C[C@H]1C[C@H]2[C@@H]3CCC4=CC(=O)C=C[C@]4(C)[C@@]3(F)[C@@H](O)C[C@]2(C)[C@@]1(O)C(=O)COP(=O)(O)O | 5.27%
O=Cc1ccc(Cl)c([N+](=O)[O-])c1 | -3.12%
CCCCCCCCNC | 2.65%
CCCCC(CC)COCCC#N (stereo not drawn) | 7.48%
CCCc1ccc(OC)cc1 | 16.9% [at 80.4 µM]
C[C@H](CN1CCCC1)C(=O)c1ccc(C(F)(F)F)cc1 | -27.2%
S=c1[nH][nH]c(=S)s1 | -27.2%

Target: Bile acid receptor (Homo sapiens) (UniProt Q96RI1)
Sequence (Q96RI1 whole entry, looked up): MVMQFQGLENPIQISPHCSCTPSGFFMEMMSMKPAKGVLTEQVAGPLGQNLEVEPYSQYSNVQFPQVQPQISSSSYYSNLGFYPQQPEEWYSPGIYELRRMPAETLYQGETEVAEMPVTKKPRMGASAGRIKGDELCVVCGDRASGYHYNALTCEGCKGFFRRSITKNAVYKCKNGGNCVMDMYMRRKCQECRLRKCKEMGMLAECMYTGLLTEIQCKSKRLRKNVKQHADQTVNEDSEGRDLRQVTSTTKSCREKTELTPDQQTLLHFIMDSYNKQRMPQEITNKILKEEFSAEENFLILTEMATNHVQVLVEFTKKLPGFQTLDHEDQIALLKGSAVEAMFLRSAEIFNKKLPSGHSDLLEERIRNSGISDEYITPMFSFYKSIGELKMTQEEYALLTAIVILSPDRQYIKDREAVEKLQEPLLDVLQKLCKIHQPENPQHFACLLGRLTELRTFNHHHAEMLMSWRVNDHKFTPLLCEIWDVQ
Experiment: qHTS assay to identify small molecule antagonists of the farnesoid-X-receptor (FXR) signaling pathway (AID 743217; active = well fitted inhibition curve with a large enough effect in the signal ratio in the repeat runs, not every such curve was filed as active; the % refers to the signal ratio)
Conditions: HEK293T FXR-UAS-bla, beta-lactamase ratio, CDCA-stimulated, 16 h; series mostly up to 62.6 µM; activity change, negative = inhibition: at the top concentration
Procedure, shortened: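 GeneBLAzer FXR-UAS-bla HEK 293T, CDCA-stimulated (50 uM final). Compound treatment 16 h, 37 °C. Detection: beta-lactamase cleavage of B/G FRET substrate, fluorescence.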

Structure (SMILES) | activity change, negative = inhibition
CC1=C(C)C(=O)C(CCCCC#CCCCC#CCO)=C(C)C1=O | -18%
COc1cccc([C@H](O)C2CCN(CCc3ccc(F)cc3)CC2)c1OC | -8.34%
NC(=O)c1ccccc1 | -4.6% [at 81.1 µM]
N#C[C@@H]1CC(F)(F)CN1C(=O)CNC1CC2CCC(C1)N2c1ncccn1 (stereo partly drawn) | -1.86%
Sc1nc(S)nc(S)n1 | 1.84%
CC/C=C/CCO | 1.04% [at 81.1 µM]
CC(C)(Cc1c[nH]c2ccccc12)NCC(O)COc1ccccc1C#N (stereo not drawn) | 2.34%
Cc1c(Cl)cccc1[N+](=O)[O-] | -20.9%
O=C(O)c1ccc2cc(O)ccc2c1 | 2.27%
CCCCCCCCNC | 0.754%
Cc1c(Cl)cccc1Nc1ccccc1C(=O)O | -0.155%
O=C(Nc1ccc2c(c1)Cc1ccccc1-2)C(F)(F)F | -6.55%
CC(CC(C#N)(c1ccccc1)C(C)C)N(C)C (stereo not drawn) | 1.68%
C[C@H](CN1CCCC1)C(=O)c1ccc(C(F)(F)F)cc1 | -8.61%

System: not listed separately
Experiment: qHTS assay to identify small molecule agonists of the farnesoid-X-receptor (FXR) signaling pathway - cell viability counter screen (AID 743218); note: nearly all actives have a fitted effect of over 45% in size; note: potency is the fitted concentration of half-maximal effect
Conditions: FXR-bla HEK293T viability, CellTiter-Glo luminescence, 16 h; series mostly up to 62.6 µM; viability change, negative = cytotoxic: at the top concentration
Procedure, shortened: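 Parallel cytotoxicity test: compound-treated (16 h, 37 C) HEK 293T FXR-bla reporter cells were lysed with CellTiter-Glo and luminescence recorded.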

Structure (SMILES) | viability change, negative = cytotoxic | Potency
c1ccc(CN(Cc2ccccc2)Cc2ccccc2)cc1 | 54.4% | 
O=C(OCCN1CCOCC1)c1cccnc1Nc1cccc(C(F)(F)F)c1 | -2.88% | 
CC1=C(C)C(=O)C(CCCCC#CCCCC#CCO)=C(C)C1=O | -9.42% | 
COc1cccc([C@H](O)C2CCN(CCc3ccc(F)cc3)CC2)c1OC | -15.7% | 
N#C[C@@H]1CC(F)(F)CN1C(=O)CNC1CC2CCC(C1)N2c1ncccn1 (stereo partly drawn) | -11.2% | 
CC(=O)OCC(=O)[C@@]1(O)CC[C@H]2[C@@H]3CCC4=CC(=O)C=C[C@]4(C)[C@@]3(F)[C@@H](O)C[C@@]21C | 8.6% | 
C[C@]12CCC(=O)C=C1[C@@H]1C[C@@H]1[C@H]1[C@@H]3[C@@H]4C[C@@H]4[C@@]4(CCC(=O)O4)[C@@]3(C)CC[C@@H]12 | -16.6% | 
Sc1nc(S)nc(S)n1 | 0.346% | 
CC/C=C/CCO | -6.23% [at 81.1 µM] | 
Cc1ccc(NC(=O)c2ccc(CN3CCN(C)CC3)cc2)cc1Nc1nccc(-c2cccnc2)n1 | -0.665% | 
Cc1c(Cl)cccc1[N+](=O)[O-] | -3.02% | 
C[C@H]1C[C@H]2[C@@H]3CCC4=CC(=O)C=C[C@]4(C)[C@@]3(F)[C@@H](O)C[C@]2(C)[C@@]1(O)C(=O)COP(=O)(O)O | 7.49% | 
O=C1c2ccccc2C(=O)c2c1ccc(O)c2O | -21.7% | 
O=Cc1ccc(Cl)c([N+](=O)[O-])c1 | -8.57% | 
O=C(O)c1ccc2cc(O)ccc2c1 | 15.8% | 
CCc1cnc(C(=O)O)c(C(=O)O)c1 | -8.14% [at 81.1 µM] | 
Cc1ccc(S(=O)(=O)NC(=O)NC2CCCC2)cc1 | 9.93% | 

Structure (SMILES) | viability change, negative = cytotoxic | Potency
CCCCCCCCNC | -2.41% | 
NCCOCCOCCN |  | 6.92 µM (active)
CCCCOC(=O)CC#N | -16.1% [at 81.1 µM] | 
CCCCC(CC)COCCC#N (stereo not drawn) | 0.58% | 
CC(C)Oc1ccccc1O | -2.11% | 
C/C(=C(\CCO)SS/C(CCO)=C(\C)N(C=O)Cc1cnc(C)nc1N)N(C=O)Cc1cnc(C)nc1N | 2.88% | 
Cc1c(Cl)cccc1Nc1ccccc1C(=O)O | -34.1% | 
O=C(Nc1ccc2c(c1)Cc1ccccc1-2)C(F)(F)F | 8.85% | 
CC(CC(C#N)(c1ccccc1)C(C)C)N(C)C (stereo not drawn) | -10.9% | 
CCCc1ccc(OC)cc1 | 23.3% [at 81.1 µM] | 
Cc1cc(SC2=C(O)C[C@@](CCc3ccc(N)cc3)(C(C)C)OC2=O)c(C(C)(C)C)cc1CO | 6.84% | 
CCCC1CCCC(=O)O1 (stereo not drawn) | -15.8% | 
O=[N+]([O-])c1ccc(Cl)cc1Cl | 9.83% | 
CCCCCCC/C=C/C=O | 3.36% | 
C[C@H](CN1CCCC1)C(=O)c1ccc(C(F)(F)F)cc1 | 4.06% | 
S=c1[nH][nH]c(=S)s1 | 36.4% | 
O=C(N[C@@H](Cc1ccccc1)[C@@H](O)C(=O)N1C[C@@H](O)[C@@H](O)C1)c1cc2cc(Cl)ccc2[nH]1 | -15.2% | 
